Reference: PubChem BioAssay AID651821 (The Scripps Research Institute Molecular Screening Center, 2012)
The campaign covered roughly 370,000 compounds. About 4,700 (1.3%) were called active.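 Rule for the calls: active = inhibition above the plate cutoff, the mean of all test compounds on that plate plus 3 SD (cut at about 35% in these data); inactive = the rest.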 For the sample, actives were picked, then their nearest neighbours and some compounds at random.

Test: binders of r(CAG) RNA repeats, primary screen, biochemical, fluorescence (AID 651821);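 note: 0% = DMSO alone and 100% = 100 µM mitoxantrone as full dye displacement; higher means more dye released from RNA so lower well fluorescence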
Conditions: r(CAG) RNA repeat, TO-PRO-1 dye displacement fluorescence; at 3 µM; hits give high values

Q: Which inhibition does the source give for `Cc1ccc(OCC(=O)Nc2ccc(C(=O)O)cc2NC(=O)COc2ccc(C)c(C)c2)cc1C` here?
A: 19.4% (inactive)

Q: With `Nc1cccc(-c2cc(-c3ccccc3)nc(-c3cccc(N)c3)n2)c1` as the molecule, how does the inhibition read?
A: 35.3% (active)

Q: For `Cc1ccccc1CN1CCCCC(NC(=O)c2cccc(C#N)c2)C1=O` (stereo unspecified), which inhibition is on record?
A: 3.06% (inactive)

Q: Which inhibition does the source give for `Cc1ccc(Cn2c(SCC(=O)N/N=C/c3ccccc3OCC(=O)O)nc3ccccc32)cc1` here?
A: 50% (active)

Q: With `CCc1ccc(C(=O)CSc2nnc(C)c(=O)[nH]2)cc1` as the molecule, how does the inhibition read?
A: 1.9% (inactive)

Q: For `C/C(=N/NC(=O)c1cc(Cl)ccc1O)C12CC3CC(CC(C3)C1)C2`, which inhibition is on record?
A: 14.9% (inactive)

Q: Which inhibition does the source give for `COc1ccc(Cn2cc(COC(=O)N(C)Cc3ccccc3)nn2)cc1` here?
A: -0.97% (inactive)

Q: With `C=CCN=C1NC(c2ccccc2)C(C(=O)OC)=C(C)N1Cc1ccc(C(F)(F)F)cc1` (stereo unspecified) as the molecule, how does the inhibition read?
A: 8.06% (inactive)

Q: For `Cc1cccc(C)c1NC(=O)C(c1ccc(C(F)(F)F)cc1)n1c(=O)c(-c2ccco2)nc2ccccc21` (stereo unspecified), which inhibition is on record?
A: 34.8% (active)

Q: With `COC(=O)[C@H](CC(C)C)NS(=O)(=O)c1c(F)cccc1F` as the molecule, how does the inhibition read?
A: 0.25% (inactive)

Q: With `Cn1c(SCC(=O)Nc2nccs2)nnc1-c1cccnc1` as the molecule, how does the inhibition read?
A: 3.4% (inactive)

Q: With `COC(=O)[C@H](C(C)C)N(CCc1cn(Cc2ccccc2)nn1)S(=O)(=O)c1ccc(F)cc1Br` as the molecule, how does the inhibition read?
A: 3.36% (inactive)

Q: With `CCOC(=O)[C@]12CCCC=C1N(Cc1ccc(OC)cc1)C(=O)[C@@H]2CC(=O)N1CCOCC1` as the molecule, how does the inhibition read?
A: -1.51% (inactive)

Q: For `O=C(NCC1CCCO1)/C(=C/c1ccc(Cl)cc1)NC(=O)c1ccccc1` (stereo unspecified), which inhibition is on record?
A: -2.17% (inactive)

Q: Which inhibition does the source give for `COc1cccc(/C=C2\CC3(OC(C)=O)CCCN2C3)c1` (stereo unspecified) here?
A: 0.45% (inactive)

Q: Which inhibition does the source give for `Cc1nc(C)c(-c2nnc(-c3cccc(S(=O)(=O)N(C)C)c3)o2)cc1C(=O)NN` here?
A: 10.6% (inactive)

Q: Which inhibition does the source give for `O=c1ccc2cc(S(=O)(=O)Nc3ccccc3F)ccc2o1` here?
A: -1.01% (inactive)

Q: Which inhibition does the source give for `CCCCCCc1cc2cc(-c3nnc(-c4cccc(OC)c4)o3)c(=O)oc2cc1O` here?
A: 0.83% (inactive)

Q: With `COc1ccc(F)cc1S(=O)(=O)NCC(c1ccc2c(c1)OCO2)N1CCN(C)CC1` (stereo unspecified) as the molecule, how does the inhibition read?
A: -3.68% (inactive)

Q: For `O=C(COC(=O)CSc1nnc(-c2ccc(Cl)cc2)o1)Nc1cc(Cl)cc(Cl)c1`, which inhibition is on record?
A: 3.94% (inactive)

Q: Which inhibition does the source give for `CCOC(=O)c1csc(NC(=O)C2CCCN(S(=O)(=O)c3ccc(Cl)s3)C2)n1` (stereo unspecified) here?
A: 3.09% (inactive)

Q: With `COc1ccc(N2CCN(CCNS(=O)(=O)c3ccc(C(C)(C)C)cc3)CC2)cc1` as the molecule, how does the inhibition read?
A: -0.11% (inactive)

Q: For `CN(C(=O)COC(=O)c1cc(-c2ccco2)nc2ccccc12)C1CCS(=O)(=O)C1` (stereo unspecified), which inhibition is on record?
A: 42.3% (active)

Q: For `O=C(NCc1cccs1)C1CCCN(S(=O)(=O)c2ccc([N+](=O)[O-])cc2)C1` (stereo unspecified), which inhibition is on record?
A: 1.56% (inactive)

Q: For `CCN(CC)C(=O)CSC(Nc1cccc(F)c1)=C(C#N)C#N`, which inhibition is on record?
A: 56.7% (active)

Q: Which inhibition does the source give for `COC(=O)C(C)Oc1ccc2c(-c3cccc([N+](=O)[O-])c3)cc(=O)oc2c1` (stereo unspecified) here?
A: 1.44% (inactive)

Q: For `Cc1ccc(C(=O)Nc2c(C#N)c(C)c(C)n2Cc2ccccc2)cc1`, which inhibition is on record?
A: 0.41% (inactive)

Q: Which inhibition does the source give for `COc1ccc(-c2csc3ncnc(Oc4ccc5c(C)cc(=O)oc5c4)c23)cc1` here?
A: 0.56% (inactive)

Q: Which inhibition does the source give for `O=C(Nc1ccc(Br)cc1)OCCN1C(=O)CCC12CCC(c1ccccc1)CC2` (stereo unspecified) here?
A: 5.9% (inactive)

Q: For `Cc1cc(NS(=O)(=O)c2ccc(NC(=O)c3cccc(OC(F)F)c3)cc2)nc(C)n1`, which inhibition is on record?
A: 4.48% (inactive)

Q: For `COC(=O)c1cnn2c(C(F)(F)F)cc(-c3ccco3)nc12`, which inhibition is on record?
A: 10.2% (inactive)

Q: Which inhibition does the source give for `COc1ccc(/C=C/C(=O)c2ccc(NS(=O)(=O)c3ccc(C)cc3)cc2)cc1O` here?
A: 43% (active)

Q: Which inhibition does the source give for `Cc1ccnc(NS(=O)(=O)c2ccc(NC(=O)c3oc4ccc(F)cc4c3C)cc2)n1` here?
A: 33.3% (inactive)

Q: For `CC(=O)N1CCc2cc(S(=O)(=O)NCCC(=O)N3CCCC3)ccc21`, which inhibition is on record?
A: 0.89% (inactive)

Q: With `COc1ccc(CCNC(=O)COC(=O)c2cc(=O)c3ccccc3o2)cc1` as the molecule, how does the inhibition read?
A: 0.17% (inactive)

Q: Which inhibition does the source give for `O=C(CSc1nc2sc3c(c2c(=O)n1-c1ccccc1)CCCC3)NN=Cc1ccc(OCc2ccccc2)cc1` here?
A: 7.65% (inactive)

Q: For `O=C(Nn1c(SCc2ccc([N+](=O)[O-])cc2)nc2ccccc2c1=O)c1ccc(F)cc1`, which inhibition is on record?
A: 25.7% (inactive)

Q: With `Cc1ccc(C(=O)O)cc1-c1ccc(/C=C2\SC(=O)N(CC(=O)Nc3ccc4c(c3)OCO4)C2=O)o1` as the molecule, how does the inhibition read?
A: 56% (active)

Q: With `COc1ccccc1C(=O)NC(CCSC)C(=O)NNC(=O)c1ccccc1C` (stereo unspecified) as the molecule, how does the inhibition read?
A: -5.48% (inactive)

Q: With `COc1ccc(OC)c(NC(=O)CSc2nc(-c3ccccc3)cc(=O)[nH]2)c1` as the molecule, how does the inhibition read?
A: 37.5% (active)

Q: Which inhibition does the source give for `Cn1cc(S(=O)(=O)Nc2ccc(Cl)cc2Cl)c(=O)n(C)c1=O` here?
A: 1.76% (inactive)

Q: Which inhibition does the source give for `CCOC(=O)C[C@H]1c2ccc(C(F)(F)F)cc2S(=O)(=O)N1c1ccccc1` here?
A: 4.3% (inactive)

Q: Which inhibition does the source give for `CCOc1ccc2ccccc2c1/C=N/NC(=O)c1c(C)cc(C)[nH]c1=O` here?
A: 0.65% (inactive)

Q: Which inhibition does the source give for `CN(C)CC(=O)N[C@@H]1C[C@@H]2O[C@H](CO)CC[C@@H]2O[C@@H]1CCc1ccc(C#Cc2ccccc2)cc1` here?
A: 2.31% (inactive)

Q: Which inhibition does the source give for `COC(=O)C1=C(C)N(Cc2ccccc2C(F)(F)F)C(=NCc2ccc(OC)cc2)NC1c1cccc(C(F)(F)F)c1` (stereo unspecified) here?
A: 1.76% (inactive)

Q: Which inhibition does the source give for `O=C(COC(=O)c1ccc(O)cc1O)NNC(=O)c1cccs1` here?
A: 1.41% (inactive)

Q: Which inhibition does the source give for `Clc1ccc(-n2c(SC/C=C/c3ccccc3)nnc2-c2ccco2)cc1` here?
A: 2.56% (inactive)

Q: With `Cc1ccccc1S(=O)(=O)N1[C@@H](c2cccc(Cl)c2)C(C(=O)OC(C)(C)C)=CC[C@H]1c1ccc(Cl)cc1` as the molecule, how does the inhibition read?
A: 3.52% (inactive)

Q: For `O=C(NC1CCCCC1)C(c1cc2ccccc2o1)n1c(=O)c(-c2ccco2)nc2ccccc21` (stereo unspecified), which inhibition is on record?
A: 24.4% (inactive)

Q: With `COC(=O)[C@]12C[C@H](CC(=O)N3CCN(C(=O)C4CC4)CC3)C(=O)N(CCC3=CCCCC3)C1=C[C@H](C(C)C)O[C@@H]2C1CC1` as the molecule, how does the inhibition read?
A: 3.85% (inactive)

Q: With `COc1cccc2sc(NNC(=O)c3nc4ccccc4s3)nc12` as the molecule, how does the inhibition read?
A: 62.5% (active)

Q: For `COCc1cc(N2CCN(C(=O)OC(C)(C)C)C[C@@H]2C)ccc1N1CCN(Cc2ccccc2)[C@H](C)C1`, which inhibition is on record?
A: 3.76% (inactive)

Q: For `CN(Cc1ccccc1)CC(O)COc1ccc(CNCc2cc3ccccc3s2)cc1` (stereo unspecified), which inhibition is on record?
A: -2.3% (inactive)

Q: For `CC(=O)Nc1ccc(S(=O)(=O)Nc2nc(-c3ccc(C(C)(C)C)cc3)cs2)cc1`, which inhibition is on record?
A: 66.5% (active)

Q: Which inhibition does the source give for `COc1ccc(CCNC(=O)CN2CCC(n3nnc4cc(F)ccc43)CC2)cc1OC` here?
A: -9.88% (inactive)

Q: Which inhibition does the source give for `CC1CCCN(S(=O)(=O)c2ccc(C(=O)Nc3nnc(-c4ccncc4)o3)cc2)C1` (stereo unspecified) here?
A: 35% (active)

Q: Which inhibition does the source give for `Cc1c(Cl)cccc1NC(=O)CCC(=O)N/N=C/c1ccco1` here?
A: -4.6% (inactive)

Q: Which inhibition does the source give for `C/C=C/c1ccc(OCC(=O)NNC(=O)CN(C)S(=O)(=O)c2ccc(C)cc2)c(OC)c1` here?
A: 1.87% (inactive)

Q: With `COC(=O)C1CN(CCc2ccccc2)CCS(=O)(=O)N1Cc1ccc(F)cc1` (stereo unspecified) as the molecule, how does the inhibition read?
A: 5.69% (inactive)

Q: Which inhibition does the source give for `O=C(Nc1c(Cl)c(C2CC2)nn1-c1ccccc1)C(Cl)(Cl)Cl` here?
A: 2.42% (inactive)

Q: With `Cc1c[nH]c2cccc(-c3ccc(Cl)cc3)c12` as the molecule, how does the inhibition read?
A: 1.17% (inactive)

Q: Which inhibition does the source give for `CCOC(=O)c1c(-c2ccc(C)cc2C)csc1NC(=O)CSc1nnnn1C` here?
A: 1.95% (inactive)

Q: Which inhibition does the source give for `CCOc1cc(/C=C(/C#N)c2ccc(Cl)cc2)cc(Cl)c1OCC(=O)O` here?
A: 16.7% (inactive)

Q: Which inhibition does the source give for `COC(=O)c1cc(S(=O)(=O)N2CCN(C(=O)C3CCCO3)CC2)cn1C` (stereo unspecified) here?
A: 1.73% (inactive)

Q: For `Cc1cc(C)cc(NC(=O)N2CCC(N(C)CCC(C)C)CC2)c1`, which inhibition is on record?
A: 3.3% (inactive)

Q: Which inhibition does the source give for `CCCCC[C@@H]1C=C(C(=O)OCC)[C@H](c2ccccc2)N1S(=O)(=O)c1ccc(C)cc1` here?
A: 5.36% (inactive)

Q: With `CCCC(=O)N1CCC1(C)C(=O)NS(=O)(=O)c1ccc(Cl)cc1` (stereo unspecified) as the molecule, how does the inhibition read?
A: 3.6% (inactive)

Q: With `Cc1ccc(C(=O)c2ccc(N3CCN(C)CC3)c([N+](=O)[O-])c2)cc1` as the molecule, how does the inhibition read?
A: -0.77% (inactive)

Q: Which inhibition does the source give for `C[C@H]1[C@H](c2ccccc2)Oc2cc(Br)ccc2S(=O)(=O)N1Cc1cccc(F)c1` here?
A: 3.74% (inactive)

Q: Which inhibition does the source give for `CSc1ccc(Oc2cccc3c2S(=O)(=O)N([C@H](C)c2ccccc2)C[C@@H](COCc2ccccc2)O3)cc1C` here?
A: 5.63% (inactive)

Q: Which inhibition does the source give for `C=CCN1C(=O)N(Cc2ccccc2)c2ccccc2S1(=O)=O` here?
A: -0.57% (inactive)

Q: Which inhibition does the source give for `Cc1nnc(SC(C(=O)Nc2cc(Cl)cc(Cl)c2)c2ccccc2)[nH]c1=O` (stereo unspecified) here?
A: 80.2% (active)

Q: For `Cc1cc(O)c(NC(=O)c2ccc(C)c([N+](=O)[O-])c2)cc1C`, which inhibition is on record?
A: 4.43% (inactive)

Q: Which inhibition does the source give for `O=C(O)c1cccc(NC(=O)c2cc(-c3cccc(Cl)c3)nc3ccccc23)c1` here?
A: 49.4% (active)

Q: For `O=C(Nc1nnc(-c2ccccc2)o1)c1cc(-c2cccs2)nc2ccccc12`, which inhibition is on record?
A: 56.2% (active)

Q: For `Cc1c(C(=O)Nc2cccc(Cl)c2)cn2c(nc3ccccc32)c1C#N`, which inhibition is on record?
A: 0.68% (inactive)

Q: Which inhibition does the source give for `COC(=O)C1=C(C)N(Cc2cccc(C(F)(F)F)c2)C(=NCc2cccc(C(F)(F)F)c2)NC1c1ccccc1C(F)(F)F` (stereo unspecified) here?
A: 1.52% (inactive)

Q: For `CC(C)c1ccc(CC(=O)N2CCC2(C)C(=O)NS(=O)(=O)c2ccc(C(C)(C)C)cc2)cc1` (stereo unspecified), which inhibition is on record?
A: 71% (active)

Q: For `CCc1ccccc1NC(=O)CSc1nnc(-c2cccs2)o1`, which inhibition is on record?
A: -0.17% (inactive)

Q: With `C=CCN1C(=O)[C@@H](CC(=O)NCC2CCCCC2)[C@]2(C(=O)OC)CCCCC=C12` as the molecule, how does the inhibition read?
A: 2.39% (inactive)

Q: For `Cc1noc(C)c1S(=O)(=O)Nc1ccc(C(=O)O)cc1`, which inhibition is on record?
A: -0.8% (inactive)
